Bioassay records: PubChem, National Center for Advancing Translational Sciences (NCATS)
KDM5B inhibitor – inhibitors of human KDM5B histone demethylase; Q9UGL1; KDM5B demethylase, FDH-coupled NADH fluorescence (FDH is formaldehyde dehydrogenase); Potency, µM (titrated, usually from 57.7 µM), hits mostly inhibitors; 2.6% of 220,000 active; active = well fitted inhibition curve with a large enough effect; also: 0% is about no effect; nearly all actives have a fitted effect of over 70% in size
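Coupled FDH/NAD⁺ fluorescence readout. KDM5BΔAP 200 nM final; compound titration, 10 min RT preincubation; substrate mix 12.5 µM H3K4me3, 25 µM 2-OG, 50 µM Fe(II), 100 µM ascorbate, 0.25 mM NAD⁺, 0.25 U/mL FDH; ΔRFU over 30 min.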
An asterisk follows results filed as active; i = inactive. This is one part of a sample in which hits are shown more often than they occur. Potency is read from the fitted curve at half-maximal effect.

SMILES | KDM5B inhibitor
CC(=O)Oc1ccc2c(=O)c(Oc3ccccc3Br)c(C)oc2c1 | i
COc1ccc(C(=O)N2CCC(Oc3nccnc3N(C)C)C2)c(OC)c1 (stereo not given) | i
COc1ccccc1-c1ccnc(N[C@H]2CO[C@H]3[C@@H]2OC[C@@H]3NC(=O)c2ccccc2)n1 | 35µM*
CCOC(=O)C1CCC(CNC(=O)N2CCCC2c2ccc(Cl)cc2)CC1 (stereo not given) | i
Cc1c(Br)c2ccccc2n1CC(=O)NCC(=O)N(C)C | i
COCCN1CCC2(CCC1=O)CN(c1ccc(C#N)cn1)CCN2C (stereo not given) | 28µM*
COc1cccc(N2CC(C(=O)NCc3cccs3)NC2=O)c1 (stereo not given) | i
CCn1ncc(N2CCCC(CC(=O)N3CCN(c4cccc(Cl)c4)CC3)C2)cc1=O (stereo not given) | i
O=C(c1ccccc1C(F)(F)F)N1CCc2c(nc3cc[nH]n3c2=O)C1 | 25µM*
COc1nc2nc(CCc3ccccc3)n(C)c2cc1-c1cccc(CO)c1 | 35µM*
Cc1nc2scc(CC(=O)NCc3ccco3)n2c(=O)c1-c1cc(C)n(-c2cc(F)ccc2F)n1 | 25µM*
c1ccc(-c2cnc([C@@H]3COCCN3Cc3cnc[nH]3)[nH]2)cc1 | i
COCc1ccc2c(c1)c(OC(C)(C)C(=O)NCc1cnccn1)nn2Cc1cccc(OC)c1 | i
CC(NC(=O)/C(C#N)=C\c1ccccc1)C12CC3CC(CC(C3)C1)C2 (stereo not given) | i
O=c1c(-c2ccccc2)c(C(F)(F)F)oc2cc(O)ccc12 | i
Clc1cccc(CN2CC(CNc3cccnc3)C3(C2)CN(c2ccccc2)C3)c1 (stereo not given) | 32µM*
O=C(Nc1ccccc1)c1ccc2c(c1)CCC2 | i
N#Cc1ccc(CN2CCC3(CC2)CNC(=O)c2ccccc2O3)cc1 | i
COc1cccc(C(=O)N2CCC(C(=O)N[C@@H]3CCOC[C@H]3OC)CC2)c1 | i
COc1ccc(OC)c(S(=O)(=O)n2nc(C)c(S(=O)(=O)N(C)c3ccccc3)c2C)c1 | i
N#CC1=C(SCC(=O)c2ccc(Br)cc2)NC(=O)C(C#N)C12CCCCC2 (stereo not given) | i
COCCCn1c(C)cc(C(=O)N2CCCC(c3[nH]ccc3C(N)=O)C2)c1C (stereo not given) | 18µM*
CCCN(C(=O)c1ccc2c(=O)n3c(nc2c1)CCCC3)c1ccc(OCC)cc1 | i
O=C(O)COCC(=O)N[C@H]1CCN2C(=O)c3ccc(Cl)cc3NC(=O)[C@H]12 | i
N#Cc1ccc(N2CCN(C(=O)CNC(N)=O)CC2=O)cc1 | i
SMILES | KDM5B inhibitor
CC(=O)NCCNC[C@@H]1C=C(C)[C@H](Cc2nnc(-c3ccc(C)cc3)o2)C[C@H]1C(C)C | i
CSc1nc(C(C)C)nc(C)c1C(=O)Nc1ccc(Cl)cc1C | i
Cc1ccc(Cl)cc1N1CCN(C(=O)c2cccn2-c2nnc(N3CCCCC3)s2)CC1 | i
COC(=O)Cc1c(C)c2ccc(O)cc2oc1=O | i
O=C(CSc1nnnn1Cc1ccccc1)Nc1ccc(CN2CCOCC2)cc1 | i
Cc1cccc(C(=O)N(Cc2ccco2)C2CC2)c1 | i
COc1cc(CNC(=O)Cc2ccsc2)ccn1 | i
CCNC(=O)c1cccc2c(=O)c(C)c(-c3ccccc3)oc12 | i
c1ccc2c(-c3csc(NC4CCCC4)n3)c[nH]c2c1 | i
CC(Oc1cccc(Cl)c1)C(=O)NCCc1ccccn1 (stereo not given) | i
COCCCNC(=O)c1c(C)noc1-c1cc(OC)c(OC)c(OC)c1 | 32µM*
Cc1cccc(-c2noc([C@@H]3Cc4nc[nH]c4CN3Cc3ccc(C(=O)O)cc3)n2)c1 | 32µM*
COc1ccc(CCn2c(SCC(N)=O)nc3c2c(=O)n(C)c(=O)n3C)cc1 | i
O=C(c1ccccc1)N1CCC2(CC1)C(=NC1CCCCC1)NC(=O)N2c1cccnc1 | i
Cc1ccsc1/C=C(\C#N)C(=O)NC1CC1 | i
Nc1cc(C(=O)N2CCc3onc(-c4ccc(-c5ccccc5)cc4)c3C2)[nH]n1 | i
c1ccc(-c2nc(CSC3=NCCCN3)cs2)cc1 | i
Cc1ccc(-c2noc([C@@H]3Cc4nc[nH]c4CN3C(=O)COCC(=O)O)n2)cc1 | i
Cc1c(C)n(Cc2ccncc2)c2ncn3nc(-c4ccncc4)nc3c12 | i
c1ccc(CN2CCn3c(nnc3C3CCNCC3)C2)cc1 | 100µM*
Cc1cc2ccccc2n1CC(=O)NC1CCN(C(=O)C(C)C)CC1 | i
Cc1ccc2nc(C)c(C(=O)N3CCN(S(=O)(=O)c4cccc(F)c4)CC3)cc2c1 | i
CNC(=O)CCn1ncc2cc(OCc3ccccc3-c3cc(F)cc(OC)c3)ccc21 | i
CCNC(=O)NC(=O)C(C)Sc1nc(-c2ccco2)nc2ccccc12 (stereo not given) | i
C=CCNC(=O)NC(=O)CN(C)CCOc1cccc(C)c1 | i
SMILES | KDM5B inhibitor
O=C(Nc1ncc(-c2ccccc2)c2c1OCC2)c1ccccc1 | i
Cc1nc(-c2ccc(F)cc2)sc1CCNC(=O)C1CCCC1 | i
COCCN(C)C[C@@H]1CN(C(=O)c2ccc(-c3ccccc3)n2C)C[C@@H]1CO | i
N[C@H]1CN(c2cncc(C(=O)N3CCCCC3)n2)C[C@@H]1C1CC1 | 28µM*
COc1ccc(NC(=O)C2(C)CCc3cnc(NCc4ccccc4)nc32)cn1 (stereo not given) | 40µM*
COc1ccc(-c2cccc(C(=O)O)c2)cc1 | i
CCN(CC)C(=O)C(Sc1nc2cc(S(=O)(=O)N3CCCCC3)ccc2o1)c1ccccc1 (stereo not given) | i
O=C(Cn1cccc1-c1nc(-c2ccc(F)cc2)no1)N1CCc2ccccc21 | i
COC(=O)CSc1nc2sc3c(c2c(=O)n1-c1ccc(OC)cc1)CC(C(C)C)OC3 (stereo not given) | i
CCC(C)NC(=O)c1ccc(CSCc2ccccc2Cl)o1 (stereo not given) | i
COc1nc2nc(CCc3ccccc3)n(C)c2cc1-c1ccnn1C | 40µM*
Cc1nc2ncccn2c1C(=O)N1CCNCC(C(=O)O)C1 (stereo not given) | 22µM*
CC(C)Cc1nc2nccc(-c3ccccc3)n2n1 | 28µM*
O=C(CSc1nccn1Cc1ccc(F)cc1)NCc1ccco1 | i
CCCn1nc(C(=O)N(CC)CC2CCOC2)c2ccccc2c1=O (stereo not given) | i
CC(C)C(=O)N/N=C/c1ccco1 | i
CCn1nc(C(=O)OCc2ccc(C(C)(C)C)cc2)c2ccccc2c1=O | i
COc1ccc(/C=N/OC(=O)COc2cccc(C)c2C)cc1COc1ccc(F)cc1 | i
Cc1cc(C)n(CC(=O)Nc2ccc(C(=O)N3CCN(c4ccccc4)CC3)cc2)c(=O)c1C#N | i
CC(NC(=O)/C=C/c1cccs1)C12CC3CC(CC(C3)C1)C2 (stereo not given) | i
Cn1ccc2c(C(=O)NCCc3cnc[nH]3)nc(-c3ccc([S+](C)(=O)[O-])cc3)cc21 | i
Fc1ccc(-c2noc([C@@H]3CCCN3Cc3ccccc3F)n2)nc1 | i
CCOCCn1c(-n2nc(C)cc2C)nc2c1c(=O)[nH]c(=O)n2C | i
CCN1CCN(CCNC(=O)CCC[C@@H]2[C@H]3CCCN4CCC[C@@H](CN2C(C)=O)[C@@H]34)CC1 | i
CN(C)c1ccc2ncc(Nc3ccccc3Cl)n2n1 | 35µM*
O=C(c1cnn2ccccc12)N1CCC(Cc2cccc(CO)c2)C1 (stereo not given) | 28µM*
CCc1[nH]c2ccc(CNC(=O)C3CC(=O)Nc4ccccc43)cc2c1C (stereo not given) | i
COc1ccc(S(=O)(=O)N2CCc3ccccc32)cc1C(=O)N1CCN(c2ccncc2)CC1 | i
